Mtb FBA inh: Mtb FBA enzyme inhibitors, primary screen, biochemical, fluorescence, strain H37Rv; Fructose-bisphosphate aldolase (Mycobacterium tuberculosis (strain ATCC 25618 / H37Rv)), …; purified M. tuberculosis FBA, fluorescence read-out; inhibition, % at 1 µM; 360,000 compounds, 2.3% hits; AID 588726, 2011;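 note: 0% = vehicle and 100% = reference inhibitor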
Target sequence (P9WQA3 whole entry, looked up): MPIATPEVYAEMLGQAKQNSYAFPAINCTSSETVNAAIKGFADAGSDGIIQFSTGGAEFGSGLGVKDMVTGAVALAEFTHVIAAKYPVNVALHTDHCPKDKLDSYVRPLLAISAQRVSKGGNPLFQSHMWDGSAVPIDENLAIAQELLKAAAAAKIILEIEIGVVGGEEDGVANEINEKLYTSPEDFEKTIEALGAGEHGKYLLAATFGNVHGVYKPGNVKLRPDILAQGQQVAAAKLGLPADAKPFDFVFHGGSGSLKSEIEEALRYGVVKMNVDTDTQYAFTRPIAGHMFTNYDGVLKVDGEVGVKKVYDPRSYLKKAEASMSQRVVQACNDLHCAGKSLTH
GDH-TPI counter-1: GDH-TPI coupling enzyme inhibitors, primary screen, artefact control for M. tuberculosis FBA inhibitor project, biochemical, absorbance, full deck; GDH-TPI coupled enzyme counterscreen, NADH absorbance; inhibition, % at 4.8 µM; 360,000 compounds, 1.2% hits; AID 588335, 2011; in the data active = inhibition above about 30%;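 note: 0% = DMSO wells and 100% = wells lacking the enzyme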
Rv3671c inh: Rv3671c serine protease inhibitors, primary screen, biochemical, fluorescence polarization, M. tuberculosis H37Rv; 320,000 compounds, 0.048% hits; AID 2606, 2010; inhibition, % at 5.96 µM; P9WHR9; in the data active = inhibition above about 38%;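 note: extracellular domain of Rv3671c used as enzyme; 0% = enzyme with DMSO and 100% = no enzyme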
Mtb UGM inh: M. tuberculosis UGM enzyme inhibitors, primary screen, biochemical, fluorescence polarization, single point | UDP-galactopyranose mutase (Mycobacterium tuberculosis (strain ATCC 25618 / H37Rv)), … | purified UGM, fluorescence polarization probe displacement | inhibition, % at 10 µM | 320,000 compounds, 0.06% hits; in the data active = inhibition above about 10%, passing the limit was not always enough
FadD28 FP inh: inhibitors of FadD28 bisubstrate probe binding, primary screen, biochemical, fluorescence polarization, single point; Mycobacterium tuberculosis FadD28 fatty-acid-AMP ligase; inhibition, % at 12.5 µM; 360,000 compounds, 0.22% hits; in the data active = inhibition above about 8.5%, passing the limit was not always enough
Mtb hypoxia inh: PubChem AID 1159583; fluorescence inhibition, % (no concentration beside the values); 300,000 compounds, 0.1% hits; M. tuberculosis hypoxia-regulated fluorescent reporter, fluorescence; in the data active = fluorescence inhibition mostly above about 23%, no sharp cut-off; inactive = mostly below about 17%
DNA intercal FP: DNA intercalation detected by acridine orange polarization counter-screen; 35 compounds, 60% hits; AC50, µM; acridine orange-DNA binding, fluorescence polarization; shares compounds with Mtb UGM inh;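 active = fitted AC50 no greater than ten times the top concentration tested, cut at about 17 µM in these data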
Mtb FBA confirm: M. tuberculosis aldolase blockers, biochemical, fluorescence, strain H37Rv, confirmation; shares compounds with Mtb FBA inh; purified M. tuberculosis FBA, fluorescence read-out; inhibition, % at 1 µM; 5,600 compounds, 78% hits;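 note: 0% = vehicle wells and 100% = reference inhibitor wells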
GDH-TPI counter-2: GDH-TPI coupling enzyme inhibitors, artefact control for M. tuberculosis FBA inhibitor project, biochemical, fluorescence, high throughput; shares compounds with Mtb FBA inh; GDH-TPI coupled enzyme counterscreen; inhibition, % at 1 µM; 5,600 compounds, 81% hits; in the data active = inhibition above about 10%
Starred values were filed as active, the others as inactive; . = no result given; + = active, no number. This is a sample that favours compounds with a hit; in the whole collection about 3.5% have one here. Cut-off read from the data, not from the text of the source, unless noted: active = inhibition above about 27%; inactive = the rest.

SMILES	Mtb FBA inh	GDH-TPI counter-1	Rv3671c inh	Mtb UGM inh	FadD28 FP inh	Mtb hypoxia inh	Mtb FBA confirm	GDH-TPI counter-2	others
COc1ccc2ccccc2c1C(O)c1nccn1C (configuration not stated)	6.4	0.9	12.6	39.2*	6.6	-1.5	.	.	DNA intercal FP=>35
Cc1ccc2nc(-c3ccc(NC(=O)COC(=O)c4ccc(=O)[nH]c4)cc3)sc2c1	38.7*	8.6	-20.8	2.0	0.0	-7.2	39.3*	29.8*
CCCn1nc2cc(C(=O)NCCc3cccs3)ccc2c1OCC	54.7*	18.7	0.7	3.1	-0.1	6.9	-5.9	-5.9
COc1cc(OC)cc(C(=O)Nc2cccc3ccccc23)c1	-2.1	6.0	-6.1	-1.6	-4.8	21.4	.	.
O=c1ccc2c(-c3ccccc3)c3ccc(O)cc3oc-2c1	1.9	15.5	18.6	41.3*	5.5	-37.1	.	.	DNA intercal FP=0.547*
Cc1cccc(N2C(=O)c3cccc4c(N(C)CCO)ccc(c34)C2=O)c1	0.0	-6.2	9.4	3.5	1.9	-17.2	.	.	DNA intercal FP=>35
S=c1[nH]nc(COc2ccccc2)n1N=Cc1ccccc1Br	.	.	.	.	.	12.0	.	.
O=S(=O)(NN=C1CCCc2ccccc21)c1ccccc1	.	.	.	.	.	7.8	.	.
O=C(NN=Cc1cccnc1)c1ccc2ccccc2c1O	.	.	.	.	.	2.5	.	.
CC(=NNc1cccc([N+](=O)[O-])c1)c1cc2ccccc2o1	.	.	.	.	.	5.7	.	.
CCc1ccc(OCC(=O)Nc2ccc(-c3nc4ccccc4o3)c(O)c2)cc1	4.9	1.7	-7.3	-0.1	-2.7	.	.	.
CC(C)CC(NC(=O)c1[nH]cnc1C(=O)NC(C)C(=O)OC(C)(C)C)C(=O)OCc1ccccc1 (configuration not stated)	.	.	.	.	.	11.2	.	.
COc1ccc2[nH]c3c(c(=O)c2c1)CCCC3	30.1*	.	.	.	-2.7	.	+	153.3*
O=C1[C@H]2C(c3ccccc3)=NN(c3ccccc3)[C@H]2C(=O)N1c1ccccc1	31.1*	1.3	-3.2	0.0	1.4	14.5	66.8*	58.6*
CC1Cc2ccccc2N1C(=O)CSc1ncccn1 (configuration not stated)	-1.1	-7.9	-5.4	3.7	-0.6	6.6	.	.	DNA intercal FP=>35
CCSc1nc(-c2ccc(OC)cc2)ccc1C#N	42.3*	13.3	2.4	-2.3	-1.0	1.8	83.9*	80.2*
Cc1cc(C)cc(NS(=O)(=O)c2ccc3c(c2)C(C)(C)C(=O)N3C)c1	5.9	10.9	3.1	0.7	-0.7	.	.	.	DNA intercal FP=>35
COc1cccc(CNC(=O)COC(=O)/C=C/c2ccc(SC)cc2)c1	36.5*	13.7	-15.4	-2.5	-0.1	3.0	+	+
C[C@@H]1CN([C@H](C)CO)C(=O)c2cc(/C=C/c3ccccc3)cnc2O[C@H]1CN(C)C(=O)NC1CCCCC1	59.7*	12.4	.	.	-1.5	.	75.1*	69.6*
Cc1nc(-c2cn[nH]c2)c2cc(C)oc2n1	26.9*	-4.9	-4.2	-0.2	-3.4	.	133.6*	109.9*
Cc1cc(S(N)(=O)=O)c(N)c(S(N)(=O)=O)c1	28.8*	7.8	-10.9	5.8	-3.7	8.8	+	+
CCOc1ccccc1C(=O)NN=Cc1coc2ccc(C)cc2c1=O	.	.	.	.	.	6.0	.	.
COc1cc(/C=C\C(=O)Nc2cc(=O)n(C)c(=O)n2C)cc(OC)c1OC	-2.7	25.2	3.1	-3.6	-2.3	-2.2	.	.
Cc1ccc(-c2nc3ncccc3o2)cc1NC(=O)C(C)(C)C	29.7*	4.5	-1.2	-0.5	-1.5	14.9	25.6	22.4*
O=C(CC1C(=O)N(CCc2ccccc2)CC1Cc1ccccc1)Nc1ccccc1 (configuration not stated)	.	.	.	.	.	10.8	.	.
SMILES	Mtb FBA inh	GDH-TPI counter-1	Rv3671c inh	Mtb UGM inh	FadD28 FP inh	Mtb hypoxia inh	Mtb FBA confirm	GDH-TPI counter-2	others
COc1cc(C(=O)Nc2ccc(-c3nnc(-c4ccco4)o3)cc2)cc(OC)c1OC	-3.8	25.5	-7.0	2.8	-5.0	9.9	.	.
CCCCC=CC(NC(=O)c1ccc(C(=O)OC)cc1)c1ccccc1 (configuration not stated)	.	.	.	.	.	-11.8	.	.
Cc1ccc(C=Nn2c(-c3ccncc3)n[nH]c2=S)cc1	.	.	.	.	.	2.4	.	.
CC1CN(C(C)CO)C(=O)c2cc(NC(=O)Cn3cnnn3)ccc2OC1CN(C)C(=O)Nc1ccc(C(F)(F)F)cc1 (configuration not stated)	.	.	.	.	.	4.5	.	.
Cc1ccc(C2CC(c3cccs3)n3nc(N)nc3N2)cc1 (configuration not stated)	60.5*	18.4	4.3	2.0	-4.4	3.2	7.8	4.2
N#CC12COC3(CCCCC3C1(C#N)C#N)OC2=N (configuration not stated)	38.6*	9.3	8.5	0.6	0.3	19.5	75.3*	61.1*
Cc1c(CCC(C)C)c(=O)n2c([nH]c3ccccc32)c1C#N	23.5	3.3	3.6	-0.2	-2.6	.	.	.
O=C(Cc1csc(N2CCOCC2)n1)NN=Cc1ccc(Cl)cc1Cl	.	.	.	.	.	4.5	.	.
CCOC(=O)N1CCN(c2cc(NCCC(=O)O)c3c4c(onc24)-c2ccccc2C3=O)CC1	-2.3	7.5	-30.1	-30.0	14.7*	4.3	.	.	DNA intercal FP=>35
CN1C(=O)c2ccccc2N(C)C1c1ccc(F)cc1 (configuration not stated)	53.6*	0.8	.	-1.8	-2.1	12.0	40.1*	34.8*
COC(=O)c1sc2ccccc2c1N	78.7*	0.9	1.1	.	-3.4	8.6	+	+
Nc1nonc1C(=O)NN=Cc1cc(Br)ccc1O	.	.	.	.	.	-4.6	.	.
COc1ccc(NC(=S)NN=Cc2cccn2Cc2ccc(F)cc2)cc1	.	.	.	.	.	-9.6	.	.
COc1ccc(S(=O)(=O)Nc2ccccc2C(=O)Nc2nc(-c3ccc(F)cc3)cs2)cc1OC	32.8*	10.8	-27.4	.	4.1	3.4	92.4*	67.9*

Screening results (PubChem BioAssay)
